{
  "source": "PubChem BioAssay (EPA / NIEHS)",
  "key": {"[1]": {"read-out": "Actin alpha 1 (ACTA1), ACTA1 (gene 58)", "assay": "BSK_MyoF_ACTA1: BioMAP Diversity Plus: MyoF Assay for Actin alpha 1 (ACTA1) Biomarker Activity (AID 2284244)", "conditions": "primary human lung fibroblasts", "summary_of_the_method": "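Lung fibroblasts, human primary, 24 h compound exposure → a-SMA ELISA. Positive-direction fit vs DMSO control.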"}, "[2]": {"read-out": "Interleukin 2 (IL2), IL2 (gene 3558)", "assay": "BSK_BT_xIL2: BioMAP Diversity Plus: BT Assay for Interleukin 2 (IL2) Biomarker Activity (AID 2284245)", "conditions": "primary human B cells with PBMC", "summary_of_the_method": "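B cell + PBMC co-culture (human primary), compound added, 24 h incubation; secreted IL-2 measured multiplexed on Luminex xMAP; gain-of-signal fit vs DMSO.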"}, "[3]": {"read-out": "Basic fibroblast growth factor (bFGF), FGF2 (gene 2247)", "assay": "BSK_MyoF_bFGF: BioMAP Diversity Plus: MyoF Assay for Basic fibroblast growth factor (bFGF) Biomarker Activity (AID 2284246)", "conditions": "primary human lung fibroblasts", "summary_of_the_method": "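ELISA-measured bFGF level serves as the read-out, taken 24 h after chemical dosing of human lung fibroblasts. Values represent signal gain over the DMSO negative control.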"}, "[4]": {"read-out": "Collagen IV, COL4A1 (gene 1282)", "assay": "BSK_MyoF_CollagenIV: BioMAP Diversity Plus: MyoF Assay for Collagen IV Biomarker Activity (AID 2284247)", "conditions": "primary human lung fibroblasts", "summary_of_the_method": "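Steps: dose human lung fibroblasts; culture 24 h; quantify Collagen IV by ELISA; fit increase versus DMSO control. Parallel SRB total-protein staining (0.1% SRB after 10% TCA fixation, 560 nm) tracks overt cytotoxicity.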"}, "[5]": {"assay": "CCTE_Mundy_HCI_hNP1_Casp3_7: CCTE's Caspase-Glo 3/7 Assay in human neuroprogenitor cells for Apoptosis, Mundy Lab (AID 2284240)", "summary_of_the_method": "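Neuroepithelial-lineage stem cells from WA09 embryonic cells were treated with chemicals after 40–44 h of culture. Twenty-four hours later, caspase-3/7 activation was detected luminescently after a 30 min room-temperature reagent step, with DMSO as baseline.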"}, "[6]": {"assay": "CCTE_Mundy_HCI_hNP1_CellTiter: CCTE's Cell Titer-Glo 2 Assay in human neuroprogenitor cells for Viability, Mundy Lab (AID 2284241; active means hit-call score of the fitted dose curve at least 0.9, where 1 is the maximum;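 on AC50: a hit is a drop in ATP luminescence versus DMSO meaning reduced viability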)", "summary_of_the_method": "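Measures ATP content in human neural progenitors derived from WA09 embryonic cells. Read-out at 26.5 hours after dosing, with DMSO serving as the negative control and baseline.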"}, "[7]": {"assay": "CCTE_Mundy_HCI_Cortical_Synap_Neur_Matur_NeuronCount: CCTE's Synaptogenesis and Neurite Maturation Assay in rat cortical cells for Neuron Count, Mundy Lab (AID 2284242; active means hit-call score of the fitted dose curve at least 0.9, where 1 is the maximum)", "method": "CCTE_Mundy_HCI_Cortical_Synap&Neurite_Matur is a multiplexed, cell-based-readout assay that uses rat primary cortical cells with measurements taken at 288.33 hours after chemical dosing in a microplate: 96-well plate.CCTE_Mundy_HCI_Cortical_Synap_Neur_Matur_NeuronCount is one of eight components of the CCTE_Mundy_HCI_Cortical_Synap&Neurite_Matur assay. It measures cell viability related to number of neurons using High Content Imaging of fluorescently labelled markers.[…] Using a type of morphology reporter, loss -of-signal activity can be used to understand developmental effects.\nCells are plated onto 96 well plates and allowed 2 hr for attachment to the substrate. At days in vitro (DIV) 5, Cytosine Arabinoside (AraC) is added to arrest glial cell growth. Chemicals are dosed and a media change is performed at DIV 7 of differentiation and is continued through DIV 12 when the experiment is terminated. Cells are fixed with […] and Hoechst Dye. Cells are stained using Millipore Mouse anti-MAP2MAB3418 (1:800) and Millipore Rabbit anti-Synaptophysinsc-1750 (1:250) primary antibodies and Alexa Fluor-488 goat anti-mouse and AlexaFluor-546 goat anti-rabbit secondary antibodies to label neuronal cell nuclei, synapses and neurites. A Cellomics ArrayScan VTi HCS Reader is used for automated image acquisition and analysis of neurite outgrowth."}},
  "note": "Inconclusive results are not listed. Activity calls are given as the source filed them. How the source made its calls, unless noted: active means hit-call score of the fitted dose curve at least 0.9, where 1 is the maximum; inactive means score below 0.9.",
  "data": [
    {"smiles": "Cc1cc(CCC(=O)OCCOCCOCCOC(=O)CCc2cc(C)c(O)c(C(C)(C)C)c2)cc(C(C)(C)C)c1O", "values": [
      {"measurement": "outcome", "setting": "[1]", "value": "inactive"},
      {"measurement": "outcome", "setting": "[2]", "value": "inactive"},
      {"measurement": "outcome", "setting": "[3]", "value": "inactive"},
      {"measurement": "outcome", "setting": "[4]", "value": "inactive"}
    ]},
    {"smiles": "COc1ccc(CCN2CCC(Nc3nc4ccccc4n3Cc3ccc(F)cc3)CC2)cc1", "values": [
      {"measurement": "AC50", "setting": "[1]", "value": "8.05 µM (active)"},
      {"measurement": "AC50", "setting": "[2]", "value": "6.51 µM (active)"},
      {"measurement": "AC50", "setting": "[3]", "value": "7.78 µM (active)"},
      {"measurement": "outcome", "setting": "[4]", "value": "inactive"}
    ]},
    {"smiles": "O=C1OC2(c3ccccc31)c1ccc(O)c(Br)c1Oc1c2ccc(O)c1Br", "values": [
      {"measurement": "outcome", "setting": "[1]", "value": "inactive"},
      {"measurement": "outcome", "setting": "[2]", "value": "inactive"},
      {"measurement": "outcome", "setting": "[3]", "value": "inactive"},
      {"measurement": "AC50", "setting": "[4]", "value": "4.52 µM (active)"}
    ]},
    {"smiles": "CSCCC=O", "values": [
      {"measurement": "outcome", "setting": "[1]", "value": "inactive"},
      {"measurement": "outcome", "setting": "[2]", "value": "inactive"},
      {"measurement": "outcome", "setting": "[3]", "value": "inactive"},
      {"measurement": "outcome", "setting": "[4]", "value": "inactive"}
    ]},
    {"smiles": "COCCOCCOCCO", "values": [
      {"measurement": "outcome", "setting": "[5]", "value": "inactive"},
      {"measurement": "outcome", "setting": "[6]", "value": "inactive"}
    ]},
    {"smiles": "Oc1c(Cl)cc(Cl)c(Cl)c1Cc1c(O)c(Cl)cc(Cl)c1Cl", "values": [
      {"measurement": "AC50", "setting": "[5]", "value": "27 µM (active)"},
      {"measurement": "AC50", "setting": "[6]", "value": "21.2 µM (active)"},
      {"measurement": "AC50", "setting": "[7]", "value": "5 µM (active)"},
      {"measurement": "AC50", "setting": "[1]", "value": "0.469 µM (active)"},
      {"measurement": "AC50", "setting": "[2]", "value": "19.6 µM (active)"},
      {"measurement": "AC50", "setting": "[3]", "value": "1.32 µM (active)"},
      {"measurement": "outcome", "setting": "[4]", "value": "inactive"}
    ]},
    {"smiles": "CS(=O)(=O)c1ccc(C2=C(c3ccccc3)C(=O)OC2)cc1", "values": [
      {"measurement": "outcome", "setting": "[1]", "value": "inactive"},
      {"measurement": "outcome", "setting": "[2]", "value": "inactive"},
      {"measurement": "outcome", "setting": "[3]", "value": "inactive"},
      {"measurement": "outcome", "setting": "[4]", "value": "inactive"}
    ]},
    {"smiles": "c1ccc2cc(Nc3ccc(Nc4ccc5ccccc5c4)cc3)ccc2c1", "values": [
      {"measurement": "outcome", "setting": "[1]", "value": "inactive"},
      {"measurement": "outcome", "setting": "[2]", "value": "inactive"},
      {"measurement": "outcome", "setting": "[3]", "value": "inactive"},
      {"measurement": "outcome", "setting": "[4]", "value": "inactive"}
    ]},
    {"smiles": "CC(=O)c1c(C)c([N+](=O)[O-])c(C(C)(C)C)c([N+](=O)[O-])c1C", "values": [
      {"measurement": "outcome", "setting": "[1]", "value": "inactive"},
      {"measurement": "outcome", "setting": "[2]", "value": "inactive"},
      {"measurement": "outcome", "setting": "[3]", "value": "inactive"},
      {"measurement": "outcome", "setting": "[4]", "value": "inactive"}
    ]},
    {"smiles": "C=C(C)C(=O)OCCOCCOCCOCCOC(=O)C(=C)C", "values": [
      {"measurement": "outcome", "setting": "[1]", "value": "inactive"},
      {"measurement": "outcome", "setting": "[2]", "value": "inactive"},
      {"measurement": "outcome", "setting": "[3]", "value": "inactive"},
      {"measurement": "outcome", "setting": "[4]", "value": "inactive"}
    ]},
    {"smiles": "CC=Cc1ccc(OCC)c(O)c1", "values": [
      {"measurement": "outcome", "setting": "[1]", "value": "inactive"},
      {"measurement": "outcome", "setting": "[2]", "value": "inactive"},
      {"measurement": "outcome", "setting": "[3]", "value": "inactive"},
      {"measurement": "outcome", "setting": "[4]", "value": "inactive"}
    ]},
    {"smiles": "COc1cc(Cl)c(OC)cc1N", "values": [
      {"measurement": "outcome", "setting": "[1]", "value": "inactive"},
      {"measurement": "outcome", "setting": "[2]", "value": "inactive"},
      {"measurement": "outcome", "setting": "[3]", "value": "inactive"},
      {"measurement": "outcome", "setting": "[4]", "value": "inactive"}
    ]}
  ]
}
